# Bioassay records as filed in PubChem BioAssay.
# SMARCA2 act: SMARCA2 function activation, primary screen; 370,000 tested, 1% active; activation, % at 9.1 µM; MG213 cells, MMTV-luciferase reporter, dexamethasone, overnight; in the data active = activation above about 7.8%;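 also: 0% = vehicle wells and 100% = reference activator wells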
# DAX1 inh-1: DAX1 (NR0B1) inhibition, primary screen; HEK293T StAR-luciferase reporter, SF-1/DAX-1 repression relief; inhibition, % at 6.8 µM; 370,000 tested, 1.1% active; AID 652010;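 active = inhibition above the mean over all tested compounds plus 3 SD, cut at about 3.6% in these data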;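 also: 0% = DAX-1 cells with DMSO and 100% = cells lacking DAX-1 with DMSO; higher inhibition means more luminescence from relief of DAX-1 repression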
# hgDAF12 agonist: agonists of H. glycines DAF-12 nuclear receptor | HEK293 GAL4-hgDAF12 UAS-luciferase reporter, agonist luminescence; normalized to butyrate control | activation, % at 6.8 µM | 370,000 tested, 1.8% active | AID 687014;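 active = activation above a cutoff set at the mean of all screened compounds plus 3 SD, cut at about 10% in these data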;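 also: 0% = DMSO wells and 100% = sodium butyrate wells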
# DAX1 inh-2: inhibitors of human orphan nuclear receptor DAX1 (NR0B1); inhibition, % at 6.75 µM; 340,000 tested, 0.99% active; HEK293 Gal4-DAX1 luciferase reporter, luminescence; P51843; AID 504766;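 active = inhibition above the mean over all tested compounds plus 3 SD, cut at about 4.2% in these data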;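 also: 0% = DAX1-transfected cells with DMSO and 100% = empty-vector control cells with DMSO; inhibition shows as a rise in luminescence from relieved DAX1 repression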
# Target sequence (P51843 207-470 limits assumed): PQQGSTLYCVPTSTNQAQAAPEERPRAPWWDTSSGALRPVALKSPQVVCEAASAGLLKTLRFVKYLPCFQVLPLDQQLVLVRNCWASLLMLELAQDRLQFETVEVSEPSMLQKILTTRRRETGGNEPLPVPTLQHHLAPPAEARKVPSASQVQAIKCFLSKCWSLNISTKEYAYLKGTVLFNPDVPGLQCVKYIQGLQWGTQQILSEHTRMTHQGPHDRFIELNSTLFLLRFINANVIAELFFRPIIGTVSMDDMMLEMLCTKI
# hcDAF-12 act: H. contortus DAF-12 activation, primary screen; HEK293 hcDAF-12 lit1-tk-luc reporter, luminescence; 0% DMSO, 100% Δ7-dafachronic acid; activation, % at 6.8 µM; 370,000 tested, 1.4% active; AID 652067;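 active = activation above the mean of all tested compounds plus 3 SD, cut at about 5.5% in these data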;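 also: 100% = response to 3 µM Δ7-dafachronic acid high control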
# ssDAF12 agonist: S. stercoralis DAF-12 activation, primary screen; AID 652126; activation, % at 6.8 µM; 370,000 tested, 1% active; HEK293 ssDAF-12/GRIP1 lit1-tk-luc reporter, luminescence; % of 3 µM dafachronic acid response;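 active = activation above the mean over all tested compounds plus 3 SD, cut at about 0.9% in these data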;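 also: 0% = DMSO-only wells and 100% = 3 µM delta7-dafachronic acid wells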
# An asterisk follows results filed as active; · = no result shown. Shown are actives, neighbours in structure and some others; about 4.8% of the full set was active somewhere.
SMILES,SMARCA2 act,DAX1 inh-1,hgDAF12 agonist,DAX1 inh-2,hcDAF-12 act,ssDAF12 agonist
Cc1ccc(OCC(=O)NC(=S)Nc2cccc(C)n2)cc1,2.6,-0.2,0.4,7.8*,2.0,-0.8
COc1ccc(N2CCN(C(=O)CSc3nnc(-c4ccco4)n3C)CC2)cc1,1.5,-1.4,1.5,·,-1.4,-1.0
O=C(O)[C@H](Cc1ccccc1)N1Cc2ccccc2C1=O,-1.0,1.0,0.8,1.2,1.5,-1.0
CN(C)c1ccc(C(=O)N2CCC2(C)C(=O)O)cc1 (stereo not drawn),-2.0,-0.9,0.1,·,-0.5,-1.1
O=S(=O)(Nc1nc2ccccc2s1)c1cnc(Cl)c(Br)c1,-1.7,0.8,-0.3,1.6,4.8,1.0*
COc1cccc(-c2cc(N3C(=O)Nc4ccccc4N3O)n[nH]2)c1,-1.1,-0.6,-0.6,4.8*,-0.4,0.1
O=C(Nc1cccnc1)c1cc(-c2ccc(Cl)cc2Cl)on1,3.7,0.7,5.4,6.7*,2.3,-0.2
CCCS(=O)(=O)NC(=O)C1(C)CCN(C(=O)c2cc(C)on2)C1 (stereo not drawn),-4.6,-0.1,1.4,·,0.5,-1.2
COc1cccc(CN(C)C(=O)c2ccc3c(=O)n4c(nc3c2)CCC4)c1,-1.2,-0.6,-1.4,2.4,-2.1,-1.1
CCCCC1(C)Nc2ccccc2-c2nc3ccccc3n21 (stereo not drawn),6.0,2.1,11.1*,3.2,2.7,0.2
Cn1ncc(Cl)c1C(=O)Nc1ccc2c(c1)OCO2,1.1,0.8,3.6,1.3,6.3*,0.0
COc1cccc(N=Cc2nc(-c3ccccc3)oc2OC(C)=O)c1,-3.1,-0.5,-0.3,4.0,1.6,-1.3
COc1ccc(C(=O)N/C(=C\c2cn(C)c3ccccc23)C(=O)N2CCOCC2)cc1,-1.7,-0.5,1.4,-0.2,1.3,-0.6
COc1ccc(-c2nnc(N(C)C(=O)C3CCCO3)s2)cc1 (stereo not drawn),-0.6,0.7,13.1*,1.0,2.5,-0.2
O=c1c2ccccc2nnn1CSc1nc2ccccc2[nH]1,13.7*,1.6,11.4*,2.9,0.1,-0.8
OC(CCCN1CCCCC1)(c1ccccc1)c1ccc(C(F)(F)F)cc1 (stereo not drawn),-5.7,-0.9,0.7,0.5,-1.3,-1.3
CN=c1scc(-c2ccco2)n1/N=C/c1ccc(O)c(O)c1,4.3,2.2,16.7*,-0.6,8.4*,0.1
O=c1c2ccc(F)cc2nc2sc(Nc3ccc4c(c3)CCC4)nn12,·,·,10.6*,·,2.5,0.2
CC1CN(C(=O)CCC(=O)NCCCN2C(C)CCCC2C)c2ccccc2O1 (stereo not drawn),1.4,0.5,0.7,0.5,1.9,-0.8
Cc1nc2nc(-c3ccccc3)nn2c(C)c1C,6.0,0.5,10.5*,3.3,4.4,0.4
Oc1ccc(-c2nc3ccccn3c2NCc2ccco2)cc1,-1.0,-0.4,5.9,4.3*,-0.4,-0.5
C/C(=N\Nc1nc2ccccc2[nH]1)c1ccc(N2CCOCC2)cc1,1.9,3.9*,7.5,0.1,3.4,0.0
C#CCSc1nnc(-c2ccc([N+](=O)[O-])cc2)o1,2.6,2.1,12.1*,-1.4,0.2,-1.2
COC(=O)c1sc(=S)n(-c2cc(F)ccc2F)c1N,-1.6,-0.4,1.1,4.9*,-0.9,-0.4
COc1ccc(C2=NOC(CN3C(=O)c4ccccc4S3(=O)=O)C2)cc1 (stereo not drawn),3.5,1.6,12.2*,1.0,3.5,0.5
SMILES,SMARCA2 act,DAX1 inh-1,hgDAF12 agonist,DAX1 inh-2,hcDAF-12 act,ssDAF12 agonist
CC(=O)N/C(=C\c1ccccc1)C(=O)OCC(=O)c1c(N)n(CC(C)C)c(=O)n(C)c1=O,2.4,0.7,-0.8,4.4*,-1.1,-1.0
CC(C)NC(=O)c1ccc(NC(=O)CC2SC(N3CCCCC3)=NC2=O)cc1 (stereo not drawn),1.0,-0.9,-4.0,0.6,2.4,1.7*
Nc1ccccc1C(=O)N1CCc2ccccc21,2.5,0.6,5.9,1.6,5.5,0.8
C=CCNC(=S)N1CCN(Cc2ccccc2)CC1,1.2,-0.2,-3.0,-1.3,2.9,-0.6
CCN(CC)c1ccc(S(=O)(=O)N2CCOCC2)cc1NC(=O)CSC(=S)N1CCCC1,2.3,-2.4,0.0,0.2,0.0,-1.1
C=CCOn1c(=O)c(-c2ccccc2)[n+]([O-])c2ccccc21,-3.2,-0.4,-1.7,0.3,3.7,0.3
